Results as given in PubChem BioAssay AID1159580 (chemical genetic matrix, 2015).
About 2,000 (36%) of roughly 5,500 compounds were called active. Not shown: some 18% with an inconclusive outcome. Cut-off read from the data, not from the text of the source: active = normalized growth mostly below about 0.91 (no sharp cut-off); inconclusive = no clear call, values can overlap the other calls; inactive = mostly above about 0.92. Some of the results follow.

Assay: chemical genetic growth profiling, strain panel (AID 1159580);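 note: tested at 20 µM; growth read once vehicle control cultures reached saturation at 30 °C; 1 = growth at the plate median or of vehicle wells; lower values mean less growth of the strain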
Conditions: S. cerevisiae deletion strains, growth OD

Measured: normalized growth

COc1c(-c2coc3cc4c(cc3c2=O)CC(OC(C)=O)C(C)(C)O4)ccc2c1C=CC(C)(C)O2 (stereo not given)
inactive: locus YAL021C, strain ccr4, hits give low values 1.01 | locus YAL026C, strain drs2, hits give low values 1.04 | locus YAL030W, strain snc1, hits give low values 1.03 | locus YBL061C, strain skt5, hits give low values 1.02 | locus YBR009C, strain hhf1, hits give low values 1.02 | locus YBR023C, strain chs3, hits give low values 1.03 | locus YBR171W, strain sec66, hits give low values 1.05 | locus YBR231C, strain swc5, hits give low values 1.05 | locus YBR279W, strain paf1, hits give low values 1.03 | locus YCL011C, strain gbp2, hits give low values 1.04 | locus YCL016C, strain dcc1, hits give low values 1.03 | locus YCL061C, strain MRC1, hits give low values 1.03 | locus YCL069W, strain vba3, hits give low values 1.04 | locus YCR088W, strain abp1, hits give low values 1.04 | locus YDL005C, strain med2, hits give low values 1.04 | locus YDL040C, strain nat1, hits give low values 1.03 | locus YDR001C, strain nth1, hits give low values 1.03 | locus YDR069C, strain doa4, hits give low values 1.03 | locus YDR137W, strain rgp1, hits give low values 1.08 | locus YDR159W, strain sac3, hits give low values 1.05 | locus YDR195W, strain ref2 1.05 | locus YDR297W, strain sur2, hits give low values 1.03 | locus YDR334W, strain swr1, hits give low values 1.03 | locus YDR335W, strain msn5, hits give low values 1.03 | locus YDR392W, strain spt3, hits give low values 0.945 | locus YEL003W, strain gim4, hits give low values 1.03 | locus YEL037C, strain rad23, hits give low values 1.02 | locus YEL061C, strain CIN8 (second series), hits give low values 1.04 | locus YER015W, strain faa2, hits give low values 1.03 | locus YER016W, strain bim1, hits give low values 1.03 | locus YER111C, strain swi4, hits give low values 1.02 | locus YER155C, strain BEM2 (second series), hits give low values 1.03 | locus YFR010W, strain ubp6, hits give low values 1.03 | locus YGL167C, strain pmr1, hits give low values 1.03 | locus YGL173C, strain kem1, hits give low values 1.03 | locus YGL227W, strain vid30, hits give low values 1.04 | locus YGL240W, strain doc1, hits give low values 1.03 | locus YGL253W, strain hxk2, hits give low values 1.04 | locus YHR013C, strain ard1, hits give low values 1.03 | locus YHR027C, strain rpn1, hits give low values 1.02 | locus YHR030C, strain SLT2, hits give low values 0.961 | locus YHR079C, strain IRE1, hits give low values 0.947 | locus YHR142W, strain chs7, hits give low values 1.05 | locus YJL092W, strain hpr5, hits give low values 1.04 | locus YJL095W, strain BCK1 (second series), hits give low values 1.03 | locus YJL095W, strain BCK1, hits give low values 0.973 | locus YJL115W, strain asf1, hits give low values 1.04 | locus YJL129C, strain trk1, hits give low values 1.06 | locus YJL154C, strain vps35, hits give low values 1.03 | locus YJL164C, strain tpk1, hits give low values 1.03 | locus YJL166W, strain qcr8, hits give low values 1.03 | locus YJL187C, strain SWE1, hits give low values 1.02 | locus YJR066W, strain TOR1, hits give low values 0.973 | locus YKL160W, strain elf1, hits give low values 1.04 | locus YKR026C, strain gcn3, hits give low values 1.04 | locus YKR091W, strain srl3, hits give low values 1.02 | locus YLL001W, strain dnm1, hits give low values 1.03 | locus YLL026W, hits give low values 1.02 | locus YLL041C, strain sdh2, hits give low values 1.02 | locus YLR027C, strain aat2, hits give low values 1.03 | locus YLR113W, strain HOG1, hits give low values 0.934 | locus YLR221C, strain rsa3, hits give low values 1.03 | locus YLR258W, strain gsy2, hits give low values 1.03 | locus YLR262C, strain YPT6 (second series), hits give low values 1.07 | locus YLR320W, strain mms22, hits give low values 1.03 | locus YLR342W, strain FKS1, hits give low values 1.03 | locus YLR357W, strain rsc2, hits give low values 1.04 | locus YLR370C, strain arc18, hits give low values 1.03 | locus YLR384C, strain iki3, hits give low values 1.02 | locus YML120C, strain ndi1, hits give low values 1.03 | locus YMR058W, strain fet3, hits give low values 1.04 | locus YMR125W, strain sto1, hits give low values 1.03 | locus YMR129W, hits give low values 1.03 | locus YMR205C, strain PFK2, hits give low values 1.04 | locus YMR231W, strain pep5, hits give low values 1.03 | locus YNL071W, strain lat1, hits give low values 1.03 | locus YNL183C, strain NPR1, hits give low values 0.925 | locus YNL209W, strain ssb2, hits give low values 1.03 | locus YNL248C, strain rpa49, hits give low values 1.03 | locus YNL322C, strain KRE1 (second series), hits give low values 1.02 | locus YNR049C, strain mso1, hits give low values 1.03 | locus YOR001W, strain rrp6, hits give low values 1.02 | locus YOR070C, strain gyp1, hits give low values 1.02 | locus YOR080W, strain dia2, hits give low values 1.02 | locus YOR083W, strain WHI5, hits give low values 1.03 | locus YOR106W, strain vam3, hits give low values 1.06 | locus YOR231W, strain MKK1, hits give low values 0.957 | locus YOR265W, strain rbl2, hits give low values 1.02 | locus YOR270C, strain vph1, hits give low values 1.03 | locus YOR290C, strain snf2, hits give low values 0.999 | locus YPL051W, strain arl3, hits give low values 1.03 | locus YPL078C, strain atp4, hits give low values 1.04 | locus YPL106C, strain sse1, hits give low values 1.05 | locus YPL240C, strain hsp82, hits give low values 1.02 | locus YPL256C, strain CLN2, hits give low values 0.958
